Compounds with a hit are over-represented: about 8.9% of the library has one in this group of screens.
ALDH1A1 block: qHTS Assay for Inhibitors of Aldehyde Dehydrogenase 1 (ALDH1A1); Aldehyde dehydrogenase 1A1 (Homo sapiens), P00352; Purified ALDH1A1, NADH fluorescence, propionaldehyde substrate; Potency, µM (highest dose often 75.3 µM), for inactives: at the highest dose activity, negative = inhibition, hits mostly inhibitors; 220,000 tested, 7.3% active; AID 1030, 2008; active = well fitted inhibition curve with a large enough effect, not every such curve was filed as active; inconclusive = small, poorly fitted or top-dose-only effect, or another doubt; inactive = no such curve, though single readings can be large or run the other way;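 also: potency is read from the fitted curve at half-maximal effect; plate controls were no enzyme wells and a reference inhibitor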
NPSR antagonist: qHTS Assay for Antagonists of the Neuropeptide S Receptor: cAMP Signal Transduction | CHO-NPSR cells, cAMP TR-FRET, antagonist mode | 220,000 tested, 1% active | Q6W5P4 | Potency, µM (series often up to 38.3 µM), without a hit: top-dose activity change, negative = inhibition, actives largely listed as inhibitors; also: potency is read from the fitted curve at half-maximal effect; nearly all actives have a fitted effect of over 50% in size
Target sequence (Q6W5P4 whole entry, looked up): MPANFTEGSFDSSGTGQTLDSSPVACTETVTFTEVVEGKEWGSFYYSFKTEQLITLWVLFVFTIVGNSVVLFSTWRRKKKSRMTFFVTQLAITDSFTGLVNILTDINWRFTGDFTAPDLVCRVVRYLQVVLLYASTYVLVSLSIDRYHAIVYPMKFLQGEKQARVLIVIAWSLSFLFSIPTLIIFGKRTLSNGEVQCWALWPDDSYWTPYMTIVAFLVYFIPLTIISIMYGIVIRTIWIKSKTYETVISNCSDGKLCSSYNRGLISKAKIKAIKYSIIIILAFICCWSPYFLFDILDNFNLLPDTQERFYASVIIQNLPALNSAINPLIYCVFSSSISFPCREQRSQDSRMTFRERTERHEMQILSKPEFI
IMPase cell inh: qHTS Assay for Identifying the Cell-Membrane Permeable IMPase Inhibitors; Inositol monophosphatase 1 (Rattus norvegicus), P97697; CHO-M1 cells, IP1 accumulation, HTRF TR-FRET ratio; inhibition (IP1 accumulation), % at 46.1 µM; 120,000 tested, under 10 active; active = well fitted curve in the direction sought with a large enough effect in the signal ratio, not every such curve was filed as active; inconclusive = small, poorly fitted or top-dose-only effect, or a change in a side signal; inactive = no such curve, though single readings can be large or run the other way; the % refers to the signal ratio;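 also: cells stimulated with carbachol in lithium chloride buffer; plate controls were DMSO basal wells for no effect and reference inhibitor wells for full effect; higher means more IMPase inhibition seen as more IP1 and lower FRET ratio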
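Carbachol-driven Gq signalling in CHO-M1 cells (2000/well) generates IP1. Compounds that block IMPase raise IP1 and so reduce the FRET signal from Eu-anti-IP1 and d2-IP1 after a 10 min room-temperature lysis.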
HPGD inh: qHTS Assay for Inhibitors of HPGD (15-Hydroxyprostaglandin Dehydrogenase) | Potency, µM, for the others: at the highest dose activity change, negative = inhibition, hits mostly inhibitors | 150,000 tested, 4.3% active | 15-hydroxyprostaglandin dehydrogenase [NAD(+)] (Homo sapiens), P15428 | purified HPGD, NADH fluorescence kinetic, PGE2 substrate; active = well fitted inhibition curve with a large enough effect, not every such curve was filed as active; inconclusive = small, poorly fitted or top-dose-only effect, or another doubt; inactive = no such curve, though single readings can be large or run the other way; also: potency is read from the fitted curve at half-maximal effect
Target sequence (P15428 whole entry, looked up): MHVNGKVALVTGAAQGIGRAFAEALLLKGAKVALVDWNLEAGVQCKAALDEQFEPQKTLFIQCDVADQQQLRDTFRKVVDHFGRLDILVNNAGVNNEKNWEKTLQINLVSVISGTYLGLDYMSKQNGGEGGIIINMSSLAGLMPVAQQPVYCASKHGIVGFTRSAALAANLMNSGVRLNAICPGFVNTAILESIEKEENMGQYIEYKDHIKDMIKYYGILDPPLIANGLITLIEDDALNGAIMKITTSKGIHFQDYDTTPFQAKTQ
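20 nM HPGD preincubated 15 min at room temperature with compound in 50 mM Tris-HCl pH 8, 0.01% Tween 20. Started with 1 mM NAD+ and 30 uM prostaglandin E2; NADH fluorescence (360/450 nm) read 5 times over 30-s intervals, last minus first.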
12-hLO inh: qHTS Assay for Inhibitors of 12-hLO (12-human lipoxygenase). Polyunsaturated fatty acid lipoxygenase ALOX12 (Homo sapiens), P18054. purified 12-hLO, xylenol orange hydroperoxide absorbance. Potency, µM (titrated, usually from 57.1 µM), for inactives: top-dose activity change, negative = inhibition, actives largely listed as inhibitors. 150,000 tested, 0.12% active; also: potency is read from the fitted curve at half-maximal effect; nearly all actives have a fitted effect of over 55% in size
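Purified human 12hLO (150 nM), preincubated 15 min with compound, then 40 uM arachidonic acid for 30 min, room temperature, Hepes pH 7.0 with 0.01% Triton X-100. Hydroperoxide detected by ferrous iron/xylenol orange; 573/405 nm absorbance ratio gives reaction progress.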
IMPase Li inh: qHTS Assay for Identifying the Cell-Membrane Permeable IMPase Inhibitors: Potentiation with Lithium; CHO-M1 cells, IP1 TR-FRET (IP-One), carbachol + lithium; Potency, µM (series often up to 59.4 µM), for inactives: at the highest dose activity, negative = IMPase inhibition, usual class: inhibitors; 210,000 tested, 0.35% active;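 also: IP1 builds up when IMPase is blocked and the TR-FRET signal falls; potency is read from the fitted curve at half-maximal effect; plate controls were basal vehicle for no effect and high inhibitor control for full effect; nearly all actives have a fitted effect of over 50% in size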
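IP1 accumulation measured by competitive TR-FRET in lysed CHO-M1 cells after 30 min compound exposure at 37C, with a small lithium addition to potentiate weak responses. Hill-equation AC50 from ratio and donor-channel data.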
* = called active by the depositor; ? = inconclusive; nt = not tested or not shown; [ ] = another dose, or the depositor's remark. Unless noted, calls follow the shape of the dose curve; as a rule, active = well fitted curve in the direction sought with a large enough effect; inconclusive = small, poorly fitted or top-dose-only effect, or another doubt; inactive = no such curve, though single readings can be large; an effect the other way counts as inactive or inconclusive. Unless noted, % is scaled to controls: 0 for no effect and ±100 for the full control effect.

SMILES	ALDH1A1 block	NPSR antagonist	IMPase cell inh	HPGD inh	12-hLO inh	IMPase Li inh
O=C(Nc1ccc2ccccc2c1)c1cn(-c2ccccc2)nc1-c1cccs1	?	-21%[46.1 µM]	5	?	1%	6%[38.3 µM]
COc1ccc(/C(N)=N/OC(=O)Cc2ccc(OC)c(OC)c2)cc1	7.9µM*	-8%[46.1 µM]	-4	nt	2%	nt
CN(C(=S)Nc1ccc(SC(F)F)cc1)c1ccc(O)cc1	6.3µM*	3%	18	-13%	-27%	0%
COc1ccc(S(=O)(=O)n2cnc(C)c2)cc1	15%	-19%	nt	nt	nt	6%
CCOC(=O)C1=C(c2ccccc2)NC(=S)NC1c1ccc(Cl)c([N+](=O)[O-])c1 (configuration not stated)	0.71µM*	-34%	nt	-24%	?	-1%
CC1=C(C(=O)Nc2ccc([N+](=O)[O-])cc2)C(c2cccc(C(F)(F)F)c2)NC(=S)N1c1ccccc1 (configuration not stated)	14µM*	?	-3	-18%	22µM*	17%[38.3 µM]
Nc1nn(-c2ccccc2)c(N)c1N=Nc1ccccc1	5%	-13%	nt	-20%	-4%	3%
CC(O)CSc1nc2c(c(=O)[nH]c(=O)n2C)n1CC(O)COc1ccccc1 (configuration not stated)	24µM*	20%	nt	nt	nt	-2%
C[C@@H]1C[C@H](O)c2cc(Cl)ccc2N1	5%	1%[46.1 µM]	8	-10%	-5%	14%[38.3 µM]
COc1cccc(Oc2ccc(N/C=C/C(=O)C(C)(C)C)cc2)c1	10µM*	-20%	nt	-26%	2%	11%
CN(C)c1ccc(C2C3C(=O)NC(=O)C3ON2c2ccc(Cl)cc2)cc1 (configuration not stated)	25µM*	-19%[46.1 µM]	2	-8%	-24%	-8%[38.3 µM]
CC(=O)c1ccc(NC(=O)COc2ccccc2C(=O)Nc2ccc(C)cn2)cc1	8%	-31%	nt	nt	nt	?
S=c1[nH]nc(CSc2nc3ccccc3s2)n1Cc1ccccc1	?	-14%[46.1 µM]	-4	13µM*	-27%	27%[38.3 µM]
COc1ccc(NS(=O)(=O)/C=C/c2ccccc2)cc1	2.5µM*	15%	nt	-14%	-2%	-9%
Cn1c(=O)[nH]c(=O)c2c1nc(CN1CCN(c3cccc(Cl)c3)CC1)n2CCc1ccccc1	14µM*	-17%[46.1 µM]	11	-1%	5%	19%[38.3 µM]
COc1ccc(-n2nc(C(N)=O)c(O)cc2=O)cc1	-7%	8%	nt	nt	nt	-9%
COc1ccc(N(CC(=O)N2CCN(c3ccccc3)CC2)S(=O)(=O)c2c(C)noc2C)cc1	11%	-18%[46.1 µM]	0	-7%	-21%	10%[38.3 µM]
CCOc1ccc(N=Nc2c(N)[nH][nH]c2=O)cc1	19µM*	-33%	nt	-13%	-1%	40%
Cc1ccc(C)c2[nH]c(=O)c(CN(Cc3nnnn3C3CCCCC3)CC3CCCO3)cc12 (configuration not stated)	1.8µM*	?	2	-16%	-4%	17%[38.3 µM]
S=C(c1ccc(-c2ccc(Br)cc2)o1)N1CCOCC1	nt	-32%	nt	nt	nt	nt
O=C1c2ccccc2C(=O)N1CCCCN(C(=O)c1cc([N+](=O)[O-])cc([N+](=O)[O-])c1)c1ccc(Cl)cc1	1.4µM*	13%	nt	-7%	3%	4%
Cc1ccccc1-n1c(SCC(=O)c2cc(C)n(C)c2C)nnc1-c1cccnc1	?	-27%[46.1 µM]	5	25µM*	1%	28%[38.3 µM]
c1ccc2c(c1)SCc1nnc(-c3ccncc3)n1-2	nt	-4%	nt	nt	nt	nt
Cc1c(C(=O)N2CCN(Cc3ccccc3)CC2)sc2ncnc(N3CCOCC3)c12	25µM*	-14%[46.1 µM]	-4	-20%	10%	9%
CC(=O)NCCc1ccc(O)c(O)c1	28µM*	-10%[46.1 µM]	9	?	-2%	6%
SMILES	ALDH1A1 block	NPSR antagonist	IMPase cell inh	HPGD inh	12-hLO inh	IMPase Li inh
CC(=O)OC(C)CS(=O)(=O)c1ccccc1 (configuration not stated)	9%	10%	nt	nt	nt	-7%
O=C1CC(N2CCC(O)(c3ccc(Cl)cc3)CC2)C(=O)N1 (configuration not stated)	-3%	6%[46.1 µM]	10	-15%	-7%	24%[38.3 µM]
O=c1c2ccccc2nc2n1CC/C2=C\c1ccccc1[N+](=O)[O-]	10%	-7%[46.1 µM]	-1	-11%	2%	-4%[38.3 µM]
O=C1OC(O)C(C(Cl)Cl)=C1Cl (configuration not stated)	20µM*	nt	nt	-8%	0%	2%
CCCCn1c(CN2CCN(C(=O)c3ccco3)CC2)nc2c1c(=O)n(C)c(=O)n2C	22µM*	5%[46.1 µM]	-7	-7%	0%	4%
CCOc1ccc(C2c3[nH]c4ccccc4c3CCN2C(=O)Cn2cncn2)cc1 (configuration not stated)	10%	28%	nt	nt	nt	9%
CCO[C@H]1OC(C(=O)NC2CC2)=C[C@@H](C2CC2)[C@@H]1CCCO	-4%	-10%	nt	nt	nt	3%
CCN(C(=O)c1cccs1)c1nnc(-c2ccncc2)s1	-16%	-19%[46.1 µM]	8	-11%	1%	23%[38.3 µM]
CCCN1C(=O)C2(C(C(=O)c3ccc(C)o3)=C(O)C(=O)N2CCCN2CCOCC2)c2ccccc21 (configuration not stated)	10µM*	19%[46.1 µM]	-27	-4%	-3%	10µM*
O=C(C1CCN(c2nnnn2-c2ccccc2)CC1)N1CCN(c2ccccc2)CC1	10µM*	-9%[46.1 µM]	-5	-3%	0%	34%[38.3 µM]
N=C1/C(=C\c2ccc(-c3cccc(Cl)c3)o2)C(=O)N=C2SC=C(c3ccccc3)N12	?	5%	-4	14µM*	-20%	3%
Cc1nnc2sc(-c3csc4c3CCCC4)nn12	-10%	3%[46.1 µM]	0	?	1%	23%[38.3 µM]
Cc1ccc(C(=O)CNc2cccc([N+](=O)[O-])c2)cc1	13µM*	7%	nt	nt	nt	-8%
CCOC(=O)CS(=O)(=O)c1nc(-c2ccccc2)cc(C(F)(F)F)n1	-1%	10µM*	12	14µM*	-10%	11%[38.3 µM]
CCN(CC)S(=O)(=O)c1ccc(N2CCOCC2)c(NC(=O)COc2ccccc2C#N)c1	13µM*	-29%	nt	nt	nt	2%
COc1ccc(CNCC(=O)Nc2cccc(S(N)(=O)=O)c2)cc1	?	8%	nt	nt	nt	-6%
COc1ccc(OCC(=O)NCCCn2ccnc2)cc1	nt	13%	nt	nt	nt	nt
CCOC(=O)c1ccc(-n2c(CN3CCN(CC)CC3)nc3ccc([N+](=O)[O-])cc3c2=O)cc1	?	-9%	nt	nt	nt	8%
CCOC(=O)CNc1nc(Oc2ccc(=O)n(C)n2)nc(N(CC)CC)n1	8%	11%	nt	nt	nt	13%
Cc1ccc(S(=O)(=O)N/N=C/c2ccc(O)c(O)c2)cc1[N+](=O)[O-]	?	16%	nt	nt	nt	8%

Bioassay records: PubChem, National Center for Advancing Translational Sciences (NCATS)
